From PubChem BioAssay (EPA / NIEHS)
Where “and” joins values, the source holds several entries; their conditions need not be identical. Equal values may be shown once. Inconclusive results are not listed. Where a structure was tested more than once in an assay, its records may differ in their call. Calls of active or inactive are those of the source. How the source made its calls, unless noted: active means hit-call score of the fitted dose curve at least 0.9, where 1 is the maximum; inactive means score below 0.9.

Columns and labels:
[1] = read-out: Collagen I, COL1A1 (gene 1277); test: BSK_MyoF_CollagenI: BioMAP Diversity Plus: MyoF Assay for Collagen I Biomarker Activity (AID 2284238); settings: primary human lung fibroblasts
Summary of the method: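 Multiplexed primary human lung fibroblast system; Collagen I measured by ELISA at 24 h post-dose. Increases are referenced to DMSO.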

[2] = read-out: Collagen III, COL3A1 (gene 1281); test: BSK_MyoF_CollagenIII: BioMAP Diversity Plus: MyoF Assay for Collagen III Biomarker Activity (AID 2284239); settings: primary human lung fibroblasts
Summary of the method: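 Compounds are added to primary human lung fibroblasts and left for 24 hours. Collagen III is then quantified by ELISA. Analysis takes DMSO as baseline and fits increases in signal.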

[3] = read-out: Actin alpha 1 (ACTA1), ACTA1 (gene 58); test: BSK_MyoF_ACTA1: BioMAP Diversity Plus: MyoF Assay for Actin alpha 1 (ACTA1) Biomarker Activity (AID 2284244); settings: primary human lung fibroblasts
Summary of the method: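 Cells were exposed to chemical for 24 h before a-SMA levels were quantified by ELISA in human lung fibroblasts. Increases were fitted against DMSO as negative control; parallel SRB staining (0.1% after 10% TCA fixation, 560 nm) assessed cytotoxicity.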

[4] = read-out: Interleukin 2 (IL2), IL2 (gene 3558); test: BSK_BT_xIL2: BioMAP Diversity Plus: BT Assay for Interleukin 2 (IL2) Biomarker Activity (AID 2284245); settings: primary human B cells with PBMC
Summary of the method: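 The BT system combines human B cells with peripheral blood mononuclear cells. Twenty-four hours after chemical dosing, secreted IL-2 was measured with xMAP bead technology, and responses were analyzed as increases over DMSO controls.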

[5] = read-out: Basic fibroblast growth factor (bFGF), FGF2 (gene 2247); test: BSK_MyoF_bFGF: BioMAP Diversity Plus: MyoF Assay for Basic fibroblast growth factor (bFGF) Biomarker Activity (AID 2284246); settings: primary human lung fibroblasts
Summary of the method: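 Chemicals are added to human lung fibroblast cultures and incubated 24 h. bFGF is then measured by ELISA, while parallel cultures receive SRB staining for total protein as a cytotoxicity check. Data are fitted upward against DMSO.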

[6] = CCTE_Mundy_HCI_Cortical_NOG_NeuronCount: CCTE's Neurite Outgrowth Assay in rat cortical cells for Neuron Count, Mundy Lab (AID 2284236; active means hit-call score of the fitted dose curve at least 0.9, where 1 is the maximum;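 further: neurons counted by imaging betaIII-tubulin and Hoechst stained cortical cells; cells exposed to compound for about 48 hours before fixation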)
Summary of the method: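 Read-out: neuron number by high-content imaging of betaIII-tubulin (Alexa Fluor-488) and Hoechst-labelled rat primary cortical cells.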

[7] = CCTE_Mundy_HCI_Cortical_NOG_BPCount: CCTE's Neurite Outgrowth Assay in rat cortical cells for Branch Point Count, Mundy Lab (AID 2284237);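 further: branch points counted about two days after chemical exposure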
Summary of the method: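 Measured 50.33 h after dosing, this morphology endpoint uses rat primary cortical cultures labelled for betaIII-tubulin. Branch points are quantified by high-content imaging, with DMSO as negative control and baseline.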

[8] = CCTE_Mundy_HCI_hNP1_Casp3_7: CCTE's Caspase-Glo 3/7 Assay in human neuroprogenitor cells for Apoptosis, Mundy Lab (AID 2284240)
Summary of the method: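 Neuroepithelial-lineage stem cells from WA09 embryonic cells were treated with chemicals after 40–44 h of culture. Twenty-four hours later, caspase-3/7 activation was detected luminescently after a 30 min room-temperature reagent step, with DMSO as baseline.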

[9] = CCTE_Mundy_HCI_hNP1_CellTiter: CCTE's Cell Titer-Glo 2 Assay in human neuroprogenitor cells for Viability, Mundy Lab (AID 2284241; active means hit-call score of the fitted dose curve at least 0.9, where 1 is the maximum;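 on AC50: a hit is a drop in ATP luminescence versus DMSO meaning reduced viability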)
Summary of the method: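 Measures ATP content in human neural progenitors derived from WA09 embryonic cells. Read-out at 26.5 hours after dosing, with DMSO serving as the negative control and baseline.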

[10] = CCTE_Mundy_HCI_Cortical_Synap_Neur_Matur_NeuronCount: CCTE's Synaptogenesis and Neurite Maturation Assay in rat cortical cells for Neuron Count, Mundy Lab (AID 2284242; active means hit-call score of the fitted dose curve at least 0.9, where 1 is the maximum;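 on AC50: neuron number from Hoechst nuclei and MAP2 staining by high-content imaging; hits reduce neuron count versus DMSO baseline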)
Summary of the method: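 Cortical cells from rat are plated, treated with AraC at DIV 5, and exposed to test chemicals with a media change at DIV 7. At DIV 12 they are fixed and immunostained (MAP2, synaptophysin), and imaged neuron counts are compared against DMSO controls.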

Measured: AC50

OCc1ccco1
inactive: [1] | [2] | [3] | [4] | [5]

COC(=O)c1sccc1S(=O)(=O)NC(=O)Nc1nc(C)nc(OC)n1
inactive: [1] | [2] | [3] | [4] | [5]

CC(=O)C(Cl)C(=O)N(C)C (centres undefined)
active: [4] 34.4 µM
inactive: [1] | [2] | [3] | [5]

O=C(O)C(F)(F)C(F)(F)C(F)(F)C(F)(F)C(F)(F)C(F)(F)C(F)(F)C(F)(F)C(F)(F)C(F)(F)F
active: [1] 2.19 µM and 2.25 µM | [2] 2.59 µM and 2.58 µM | [3] 2.74 µM and 2.55 µM | [5] 5.14 µM and 6.09 µM
inactive: [4]

C=C(C)C(=O)[O][Sn]([CH2]CCC)([CH2]CCC)[CH2]CCC
active: [6] 0.0826 µM | [7] 0.0846 µM | [8] 2.77 µM | [9] 0.335 µM | [10] 54.7 nM

ClC(Cl)=C(Cl)C(Cl)=C(Cl)Cl
active: [1] 29.7 µM | [2] 3.97 µM | [3] 3.97 µM
inactive: [4] | [5]

CC1(C)Cc2cccc(O)c2O1
inactive: [1] | [2] | [3] | [4] | [5]

COP(=S)(OC)Oc1ccc(Sc2ccc(OP(=S)(OC)OC)cc2)cc1
active: [1] 28.7 µM | [2] 28.6 µM | [3] 27.4 µM
inactive: [4] | [5]

COP(=S)(OC)Oc1ccc(S(=O)(=O)N(C)C)cc1
inactive: [1] | [2] | [3] | [4] | [5]

COC[C@H](C)N(C(=O)CCl)c1c(C)csc1C
inactive: [1] | [2] | [3] | [4] | [5]

O=Cc1cccc(Oc2ccccc2)c1
inactive: [1] | [2] | [3] | [4] | [5]

O=S(=O)(c1ccc(Cl)cc1)c1ccc(Cl)cc1
inactive: [1] | [2] | [3] | [4] | [5]

CCCCCCCCC(=O)NCc1ccc(O)c(OC)c1
inactive: [1] | [2] | [3] | [4] | [5]

CCOC(=O)/C=C(C)/C=C/C[C@@H](C)CCCC(C)C
active: [1] 32.5 µM | [2] 30.6 µM | [3] 29.6 µM | [4] 20 µM | [5] 32.5 µM

Nc1ncc([N+](=O)[O-])s1
inactive: [1] | [2] | [3] | [4] | [5]

O=[N+]([O-])c1ccc2c3c(cccc13)CC2
inactive: [1] | [2] | [3] | [4] | [5]

C(=NC1CCCCC1)=NC1CCCCC1
active: [1] 5.82 µM | [2] 7.83 µM | [3] 7.21 µM | [4] 10.7 µM | [5] 11.9 µM

CC(C)c1ccc(CO)cc1
inactive: [1] | [2] | [3] | [4] | [5]

BrCCBr
inactive: [1] | [2] | [3] | [4] | [5]

O=C1C2(Cl)C3(Cl)C4(Cl)C(Cl)(Cl)C5(Cl)C3(Cl)C1(Cl)C5(Cl)C24Cl (centres undefined)
active: [6] 15 µM | [7] 7.19 µM | [8] 20.1 µM | [9] 23.5 µM
inactive: [10]

CC(C)CCCCCCOC(=O)c1ccccc1C(=O)OCCCCCCC(C)C
inactive: [1] | [2] | [3] | [4] | [5]

CCOP(=S)(OCC)Oc1ccc(S(C)=O)cc1 (centres undefined)
inactive: [1] | [2] | [3] | [4] | [5]

Nc1ccc(-c2ccc(N)c(Cl)c2)cc1Cl
inactive: [3] | [5]
active: [1] 13.7 µM | [2] 3.17 µM | [4] 32.4 µM

CCOP(=S)(OCC)SCCS(=O)(=O)CC
active: [4] 23.9 µM
inactive: [1] | [2] | [3] | [5]

Oc1ccc(-c2ccccc2)cc1
inactive: [1] | [3] | [4] | [5]
active: [2] 0.414 µM

Oc1c(I)cc(I)cc1I
active: [1] 9.61 µM | [2] 3.97 µM | [3] 20 µM
inactive: [4] | [5]

CCNc1nc(NC(C)(C)C)nc(SC)n1
inactive: [1] | [2] | [3] | [4] | [5]

COP(=O)(OC)O/C(=C\Cl)c1cc(Cl)c(Cl)cc1Cl
inactive: [6] | [10]
active: [6] 51.5 µM | [7] 31.1 µM and 23 µM | [8] 12.4 µM and 70.3 µM | [9] 23.3 µM and 89 µM | [10] 51500 nM

CCOP(=S)(OCC)Oc1nc(Cl)c(Cl)cc1Cl
active: [6] 9.92 µM and 75.5 µM | [7] 29.8 µM | [8] 7.91 µM and 89.6 µM | [9] 35.5 µM | [10] 82.7 µM and 26.6 µM

COP(=S)(OC)Oc1cc(Cl)c(Cl)cc1Cl
active: [3] 31.9 µM
inactive: [1] | [2] | [4] | [5]

O=C(O)C(F)(F)C(F)(F)C(F)(F)C(F)(F)C(F)(F)C(F)(F)F
not listed: [6] | [7] | [10]
inactive: all other assays above

O=C(O)CCC(F)(C(F)(F)F)C(F)(F)F
inactive: [1] | [2] | [3] | [4] | [5]

ClC1=C(Cl)[C@]2(Cl)[C@H]3[C@H]([C@H]4C=C[C@H]3C4)[C@@]1(Cl)C2(Cl)Cl
active: [2] 5.43 µM | [3] 8.66 µM
inactive: [1] | [4] | [5]

CCSC(C)CC1CC(=O)C(C(CC)=NOC/C=C/Cl)=C(O)C1 (centres undefined)
inactive: [1] | [2] | [3] | [4] | [5]

NC(=S)Nc1ccccc1
inactive: [1] | [2] | [3] | [4] | [5]

CCCCC(CC)CO[N+](=O)[O-] (centres undefined)
inactive: [1] | [2] | [3] | [4] | [5]

COP(=S)(OC)Oc1c(Cl)cc(C)cc1Cl
inactive: [1] | [2] | [3] | [4] | [5]

COc1cc(OC)nc(NC(=O)NS(=O)(=O)c2ncccc2C(=O)N(C)C)n1
inactive: [1] | [2] | [3] | [4] | [5]

Nc1cccc2ccccc12
active: [2] 14.5 µM
inactive: [1] | [3] | [4] | [5]

O=C(OC1CCCCC1)c1ccccc1C(=O)OC1CCCCC1
inactive: [5]
active: [1] 13 µM | [2] 16.6 µM | [3] 12.5 µM | [4] 30.9 µM
